Results filed as inconclusive are left out. Where a call stands in place of a potency, no number is given. Active and inactive are the calls of the source. Calls follow the shape of the dose curve; as a rule, active = well fitted curve in the direction sought with a large enough effect; inconclusive = small, poorly fitted or top-dose-only effect, or another doubt; inactive = no such curve, though single readings can be large; an effect the other way counts as inactive or inconclusive.
Columns and labels:
[1] = qHTS for H2AX Agonists against the NCATS CANVASS Library (AID 1347378);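 also: phospho-H2AX S139 level in CHO-K1 lysates by TR-FRET emission ratio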; also: potency is read from the fitted curve at half-maximal effect
Text: Natural products and their derivatives continue to be wellsprings of nascent therapeutic potential. However, many laboratories have limited resources for biological evaluation, leaving their previously isolated or synthesized compounds largely or completely untested. To address this issue, the Canvass library of natural products was assembled (https://tripod.nih.gov/canvass), in collaboration with academic and industry researchers, for quantitative high-throughput screening (qHTS) across a diverse set of cell-based and biochemical assays. The pure (>85% purity by liquid chromatography/mass spectrometry [LC/MS]) Canvass library of 346 natural products were submitted by 45 academic laboratories and companies around the world. We collected pure natural products to circumvent deconvolution and structure elucidation due to time and resource limitations. The library was formatted into 1536-well plates and evaluated in 50 qHTS (in an 11-pnt concentration series) bioassays with broad scope of disease-relevant mechanisms. The resulting data set from 50 different assays was then systematically analyzed to identify overall trends and specific natural products with interesting biological activities. […] It is based on time resolved fluorescence resonance energy transfer (TR-FRET). […] The results were expressed as the ratio of 665/615 nm emissions. […]

[2] = qHTS for Inflammasome Signaling Inhibitors: IL-1-beta AlphaLISA screen against the NCATS CANVASS Library (AID 1347379); details: outcome: dose series up to 57.5 µM;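 also: human THP-1 cells primed with LPS then triggered with ATP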
Summary of the method: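 THP-1, 1 hr compound pre-incubation, then LPS 250 ng/mL + ATP 1.25 mM (final); 16 hr total with compound; IL-1B AlphaLISA, ex 680/em 615 nm; 11-point qHTS, up to 57.5 uM final.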

[3] = qHTS for Antimalaria activity screened against the NCATS CANVASS Library (AID 1347380); also: potency is read from the fitted curve at half-maximal effect; nearly all actives have a fitted effect of over 40% in size; details: P. falciparum Dd2 growth, SYBR Green fluorescence, 72 h
Text: Natural products and their derivatives continue to be wellsprings of nascent therapeutic potential. However, many laboratories have limited resources for biological evaluation, leaving their previously isolated or synthesized compounds largely or completely untested. To address this issue, the Canvass library of natural products was assembled (https://tripod.nih.gov/canvass), in collaboration with academic and industry researchers, for quantitative high-throughput screening (qHTS) across a diverse set of cell-based and biochemical assays. […] The library was formatted into 1536-well plates and evaluated in 50 qHTS (in an 11-pnt concentration series) bioassays with broad scope of disease-relevant mechanisms. The resulting data set from 50 different assays was then systematically analyzed to identify overall trends and specific natural products with interesting biological activities. […] The proliferation assay assesses the ability of compounds to inhibit the proliferation and/or have cytotoxic effects (72 hr) against the asexual erythrocytic growth of Plasmodium falciparum Dd2, as determined by a SYBRGreen fluorescence assay. […]
Malaria-screen protocol: Assay adopted from Plouffe et al. 2008 PNAS 105: 9059; PMID: 18579783. […] The fluorescence signal was read using the EnVision (PerkinElmer) plate reader (bottom read) using a 485/14 nm excitation and 535/25 nm emission filters.

[4] = Inflammasome Signaling qHTS Counterscreen: IL-1-beta AlphaLISA counterscreen against the NCATS CANVASS Library (AID 1347381);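 also: cell-free check with purified IL-1β in medium and no THP-1 cells; series mostly up to about 57 µM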
Summary of the method: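 Here, no cellular stimulation occurs; compounds in an 11-point series meet 4 pg purified IL-1-beta directly. Bead-based AlphaLISA detection follows (1 h acceptor/antibody, then 30 min donor, dark, room temperature), with excitation at 680 nm.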

[5] = Cytotoxicity qHTS for assessment of Hepg2 cells membrane integrity screened against the NCATS CANVASS Library (AID 1347387)
Summary of the method: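 Membrane damage in HepG2 monolayers was estimated from released LDH, measured with CytoTox-ONE (ex 560/em 590 nm), after 5 hr treatment across 0.59 nM - 46 uM final.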

[6] = qHTS for Activators of p53 Stress Response Pathway screened against the NCATS CANVASS Library (AID 1347388)
Summary of the method: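 Beta-lactamase reporter driven by p53 response elements in HCT-116 cells, read as the 460 nm/530 nm emission ratio after CCF4 loading, following 16 h of exposure to an 11-point series. Cell viability was measured in the same wells by CellTiter-Glo luminescence.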

[7] = qHTS assay for small molecule disruptors of mitochondrial membrane potential screened against the NCATS CANVASS Library (AID 1347389); also: nearly all actives have a fitted effect of over 60% in size; also: potency is read from the fitted curve at half-maximal effect
Summary of the method: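 Cells (HepG2) seeded the day before received compound or DMSO for 1 hr, then Mito-MPS dye for 30 min at 37C; emission at 590 nm over 535 nm gave the polarization signal.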

[8] = qHTS for activators of dead-cell proteases activity screened against the NCATS CANVASS Library (AID 1347392);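 also: luminescence from protease leaking out of membrane-damaged cells cleaving impermeant substrate; rising signal means more cytotoxicity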
Text: Natural products and their derivatives continue to be wellsprings of nascent therapeutic potential. However, many laboratories have limited resources for biological evaluation, leaving their previously isolated or synthesized compounds largely or completely untested. To address this issue, the Canvass library of natural products was assembled (https://tripod.nih.gov/canvass), in collaboration with academic and industry researchers, for quantitative high-throughput screening (qHTS) across a diverse set of cell-based and biochemical assays. The pure (>85% purity by liquid chromatography/mass spectrometry [LC/MS]) Canvass library of 346 natural products were submitted by 45 academic laboratories and companies around the world. […] The library was formatted into 1536-well plates and evaluated in 50 qHTS (in an 11-pnt concentration series) bioassays with broad scope of disease-relevant mechanisms. The resulting data set from 50 different assays was then systematically analyzed to identify overall trends and specific natural products with interesting biological activities. […] The amount of luminescence directly correlates with the percentage of cells undergoing cytotoxic stress. […]
Protease-screen assay protocol: 1. […] The luminescence readout was obtained using the ViewLux plate reader (PerkinElmer) using a clear emission filter, 2x binning, 1 sec exposure settings.

[9] = qHTS for inhibitors of ER calcium dysfunction: SERCaMP assay screened against the NCATS CANVASS Library (AID 1347393); also: nearly all actives have a fitted effect of over 40% in size; also: potency is read from the fitted curve at half-maximal effect
Text: Natural products and their derivatives continue to be wellsprings of nascent therapeutic potential. However, many laboratories have limited resources for biological evaluation, leaving their previously isolated or synthesized compounds largely or completely untested. To address this issue, the Canvass library of natural products was assembled (https://tripod.nih.gov/canvass), in collaboration with academic and industry researchers, for quantitative high-throughput screening (qHTS) across a diverse set of cell-based and biochemical assays. The pure (>85% purity by liquid chromatography/mass spectrometry [LC/MS]) Canvass library of 346 natural products were submitted by 45 academic laboratories and companies around the world. We collected pure natural products to circumvent deconvolution and structure elucidation due to time and resource limitations. The library was formatted into 1536-well plates and evaluated in 50 qHTS (in an 11-pnt concentration series) bioassays with broad scope of disease-relevant mechanisms. The resulting data set from 50 different assays was then systematically analyzed to identify overall trends and specific natural products with interesting biological activities. […]
SERCaMP assay protocol: 1. […] Luminescence signal was obtained via the ViewLux plate reader (Perkin Elmer) using the clear emission filter and 1x binning, 5 seconds exposure settings.

[10] = Vero-766 cells viability qHTS against the NCATS CANVASS Library: Counterscreen for Zika virus inhibition assay (AID 1347394); also: nearly all actives have a fitted effect of over 60% in size; also: potency is read from the fitted curve at half-maximal effect
Summary of the method: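 CellTiter Glo luminescence measured cytotoxicity after 72 h at 37C in uninfected Vero 766 cells, plated at 1000 cells/well. Compounds were applied in an 11-point series. Wells without cells defined 100% inhibition.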

| SMILES | Potency [1] | outcome [2] | Potency [3] | outcome [4] | outcome [5] | outcome [6] | Potency [7] | outcome [8] | Potency [9] | Potency [10] |
| --- | --- | --- | --- | --- | --- | --- | --- | --- | --- | --- |
| O=C(O)c1cc(O)c(O)c(O)c1 | inactive | inactive | 0.0053 µM (active) | inactive | inactive | inactive | inactive | inactive | inactive | inactive |
| O=c1cc(-c2ccccc2)oc2c(O)c(O)ccc12 | 34.4 µM (active) | inactive | 0.0067 µM (active) | inactive | inactive | inactive | 18.6 µM (active) | inactive | 38.4 µM (active) | 23.4 µM (active) |

From PubChem BioAssay (NCATS)
